Measured values published in PubChem BioAssay (Tox21).
Results filed as inconclusive are left out. Where a call stands in place of a potency, no number is given. Activity calls are given as the source filed them. Unless noted, the call rests on the fitted dose curve.

biological target: Progesterone receptor (Homo sapiens) (UniProt P06401); test: qHTS assay to identify small molecule agonists of the progesterone receptor (PR) signaling pathway (AID 1346784); conditions: PR-UAS-bla HEK293T, beta-lactamase FRET ratio, 16 h; series mostly up to 92.4 µM; further: nearly all actives have a fitted effect of over 30% in size
Summary of the method: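 Agonist mode, quantitative HTS format in a HEK 293T line expressing a UAS-controlled beta-lactamase reporter; 16 hr compound exposure at 37C in 2% charcoal-stripped FBS, then LiveBLAzer B/G FRET fluorescence.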

Chain of Progesterone receptor (Homo sapiens) (P06401 whole entry, looked up): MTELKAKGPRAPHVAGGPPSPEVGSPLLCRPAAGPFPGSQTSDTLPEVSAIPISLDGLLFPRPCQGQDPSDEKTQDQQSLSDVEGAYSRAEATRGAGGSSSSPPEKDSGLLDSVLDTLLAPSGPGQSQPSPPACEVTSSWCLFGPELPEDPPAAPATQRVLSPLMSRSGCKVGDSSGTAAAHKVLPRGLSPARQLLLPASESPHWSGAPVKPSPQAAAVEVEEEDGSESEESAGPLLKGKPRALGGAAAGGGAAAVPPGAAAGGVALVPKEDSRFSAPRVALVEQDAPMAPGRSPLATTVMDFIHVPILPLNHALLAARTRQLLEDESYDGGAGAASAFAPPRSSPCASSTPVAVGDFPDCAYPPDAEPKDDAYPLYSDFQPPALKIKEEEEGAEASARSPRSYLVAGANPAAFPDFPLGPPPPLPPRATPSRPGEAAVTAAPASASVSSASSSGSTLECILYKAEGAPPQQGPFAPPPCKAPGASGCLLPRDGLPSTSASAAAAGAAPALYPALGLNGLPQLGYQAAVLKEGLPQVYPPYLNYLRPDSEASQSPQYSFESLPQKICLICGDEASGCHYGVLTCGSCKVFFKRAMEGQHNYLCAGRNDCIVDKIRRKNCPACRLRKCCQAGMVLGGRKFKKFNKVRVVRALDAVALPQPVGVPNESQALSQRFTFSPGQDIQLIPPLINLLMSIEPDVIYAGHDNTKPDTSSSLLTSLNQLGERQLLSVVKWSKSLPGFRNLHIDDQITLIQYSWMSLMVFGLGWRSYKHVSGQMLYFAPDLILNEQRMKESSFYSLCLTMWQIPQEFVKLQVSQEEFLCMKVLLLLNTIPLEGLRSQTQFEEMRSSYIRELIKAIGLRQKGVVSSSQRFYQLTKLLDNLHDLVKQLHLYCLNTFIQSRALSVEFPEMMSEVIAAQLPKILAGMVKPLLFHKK

Question: How did the Potency turn out when `COC(=O)CCCCCCCCC(=O)OC` was run?
Answer: inactive

Question: For `C[N+](C)(C)CC[N+]1(C)Cc2c(Cl)c(Cl)c(Cl)c(Cl)c2C1`, which Potency is on record?
Answer: inactive

Question: `COC(C(=O)O)c1ccccc1` (centres undefined) was tested. Which Potency did it give?
Answer: inactive

Question: For `CCC(C)OC(=O)N1CCCCC1CCO` (centres undefined), which Potency is on record?
Answer: inactive

Question: Which Potency does the source give for `CC(C=O)Cc1ccc(C(C)C)cc1` (centres undefined) here?
Answer: inactive

Question: Which Potency does the source give for `CC(C)CCCC(C)CCCC(C)CCCCC(C)CCCC(C)CCCC(C)C` (centres undefined) here?
Answer: inactive

Question: For `NC(=O)CCCCC1CCSS1` (centres undefined), which Potency is on record?
Answer: inactive

Question: How did the Potency turn out when `CC(C)[C@H](N)C(=O)OCCOCn1cnc2c(=O)[nH]c(N)nc21` was run?
Answer: inactive

Question: How did the Potency turn out when `c1ccc(CCCc2ccccn2)cc1` was run?
Answer: inactive

Question: How did the Potency turn out when `CCC(C(=O)NC(N)=O)c1ccccc1` (centres undefined) was run?
Answer: inactive

Question: For `O=C1CC2(CCCC2)CC(=O)N1`, which Potency is on record?
Answer: inactive

Question: `CC(C)c1cccc(O)c1` was tested. Which Potency did it give?
Answer: inactive

Question: `O=C(CCOCCOCCOCCOCCC(=O)Nc1c(I)cc(I)c(C(=O)O)c1I)Nc1c(I)cc(I)c(C(=O)O)c1I` was tested. Which Potency did it give?
Answer: inactive

Question: With `NC(CS)C(=O)O` (centres undefined) as the compound, how does the Potency read?
Answer: inactive

Question: `CCCCCCCCCCCCI` was tested. Which Potency did it give?
Answer: inactive

Question: How did the Potency turn out when `Cc1ccc(N)cc1[N+](=O)[O-]` was run?
Answer: inactive

Question: `CC(C)(C)OC(=O)N1C[C@@H](F)C[C@H]1C(=O)O` was tested. Which Potency did it give?
Answer: inactive

Question: With `Cn1cnc2c(=O)[nH]c(N)nc21` as the compound, how does the Potency read?
Answer: inactive

Question: For `Nc1ccn(C2CO[C@H](CO)O2)c(=O)n1` (some centres undefined), which Potency is on record?
Answer: inactive

Question: How did the Potency turn out when `COCCOC(=O)CC#N` was run?
Answer: inactive

Question: `CNc1ncnc2nc[nH]c12` was tested. Which Potency did it give?
Answer: inactive

Question: With `CCN(CC)S(=O)(=O)c1ccc(C(=O)O)cc1` as the compound, how does the Potency read?
Answer: inactive

Question: For `C=CC(=O)OCCCCCC`, which Potency is on record?
Answer: inactive

Question: How did the Potency turn out when `CCN(CC)C(=O)c1ccc(O)c(OC)c1` was run?
Answer: inactive

Question: `c1ccc2cnncc2c1` was tested. Which Potency did it give?
Answer: inactive

Question: How did the Potency turn out when `COc1ccc(COC=O)cc1` was run?
Answer: inactive

Question: `CCCCCCCCN(C)CCCCCCCC` was tested. Which Potency did it give?
Answer: inactive

Question: For `CC(C)N1C(=O)c2ccccc2C1=O`, which Potency is on record?
Answer: inactive

Question: `Fc1ccccc1-c1ccccc1` was tested. Which Potency did it give?
Answer: inactive

Question: For `NC(N)=NS(=O)(=O)c1ccc(N)cc1`, which Potency is on record?
Answer: inactive

Question: With `O=C(O)c1ccccc1-c1ccc(C(F)(F)F)cc1` as the compound, how does the Potency read?
Answer: inactive

Question: Which Potency does the source give for `CCCC(C)CO` (centres undefined) here?
Answer: inactive

Question: Which Potency does the source give for `CCC(=O)Nc1cccc(N)c1` here?
Answer: inactive

Question: How did the Potency turn out when `CN(C)N=Nc1ccccc1` was run?
Answer: inactive

Question: How did the Potency turn out when `CC(C)(O)Cc1ccccc1` was run?
Answer: inactive

Question: With `COc1cc(O)cc(O)c1` as the compound, how does the Potency read?
Answer: inactive

Question: How did the Potency turn out when `COc1cccc(Br)c1` was run?
Answer: inactive

biological target: Progesterone receptor (Homo sapiens) (UniProt P06401); test: qHTS assay to identify small molecule antagonists of the progesterone receptor (PR) signaling pathway (AID 1346795; active means well fitted inhibition curve with a large enough effect in the signal ratio in the repeat runs, not every such curve was filed as active; the % refers to the signal ratio); conditions: PR-UAS-bla HEK293T, beta-lactamase FRET ratio, 16 h; series mostly up to 92.4 µM
Summary of the method: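 HEK293T PR-UAS-bla reporter cells in charcoal-stripped serum (2%) received compound after a 6 hr settling period, followed by R5020 agonist at 1 nM final; 16 hr incubation preceded the FRET substrate step and fluorescence measurement.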

Question: `COC(=O)CCCCCCCCC(=O)OC` was tested. Which Potency did it give?
Answer: inactive

Question: Which Potency does the source give for `C[N+](C)(C)CC[N+]1(C)Cc2c(Cl)c(Cl)c(Cl)c(Cl)c2C1` here?
Answer: inactive

Question: For `COC(C(=O)O)c1ccccc1` (centres undefined), which Potency is on record?
Answer: inactive

Question: `CCC(C)OC(=O)N1CCCCC1CCO` (centres undefined) was tested. Which Potency did it give?
Answer: inactive

Question: How did the Potency turn out when `CC(C=O)Cc1ccc(C(C)C)cc1` (centres undefined) was run?
Answer: inactive

Question: Which Potency does the source give for `CC(C)CCCC(C)CCCC(C)CCCCC(C)CCCC(C)CCCC(C)C` (centres undefined) here?
Answer: inactive

Question: `NC(=O)CCCCC1CCSS1` (centres undefined) was tested. Which Potency did it give?
Answer: inactive

Question: Which Potency does the source give for `CC(C)[C@H](N)C(=O)OCCOCn1cnc2c(=O)[nH]c(N)nc21` here?
Answer: inactive

Question: `c1ccc(CCCc2ccccn2)cc1` was tested. Which Potency did it give?
Answer: inactive

Question: Which Potency does the source give for `CCC(C(=O)NC(N)=O)c1ccccc1` (centres undefined) here?
Answer: inactive

Question: With `O=C1CC2(CCCC2)CC(=O)N1` as the compound, how does the Potency read?
Answer: inactive

Question: `CC(C)c1cccc(O)c1` was tested. Which Potency did it give?
Answer: inactive

Question: Which Potency does the source give for `O=C(CCOCCOCCOCCOCCC(=O)Nc1c(I)cc(I)c(C(=O)O)c1I)Nc1c(I)cc(I)c(C(=O)O)c1I` here?
Answer: inactive

Question: With `NC(CS)C(=O)O` (centres undefined) as the compound, how does the Potency read?
Answer: inactive

Question: How did the Potency turn out when `CCCCCCCCCCCCI` was run?
Answer: inactive

Question: With `Cc1ccc(N)cc1[N+](=O)[O-]` as the compound, how does the Potency read?
Answer: inactive

Question: Which Potency does the source give for `CC(C)(C)OC(=O)N1C[C@@H](F)C[C@H]1C(=O)O` here?
Answer: inactive

Question: How did the Potency turn out when `Cn1cnc2c(=O)[nH]c(N)nc21` was run?
Answer: inactive

Question: How did the Potency turn out when `Nc1ccn(C2CO[C@H](CO)O2)c(=O)n1` (some centres undefined) was run?
Answer: inactive

Question: `COCCOC(=O)CC#N` was tested. Which Potency did it give?
Answer: inactive

Question: How did the Potency turn out when `CNc1ncnc2nc[nH]c12` was run?
Answer: inactive

Question: With `CCN(CC)S(=O)(=O)c1ccc(C(=O)O)cc1` as the compound, how does the Potency read?
Answer: inactive

Question: How did the Potency turn out when `C=CC(=O)OCCCCCC` was run?
Answer: inactive

Question: For `CCN(CC)C(=O)c1ccc(O)c(OC)c1`, which Potency is on record?
Answer: inactive

Question: Which Potency does the source give for `c1ccc2cnncc2c1` here?
Answer: inactive

Question: With `COc1ccc(COC=O)cc1` as the compound, how does the Potency read?
Answer: inactive

Question: Which Potency does the source give for `CCCCCCCCN(C)CCCCCCCC` here?
Answer: inactive

Question: For `CC(C)N1C(=O)c2ccccc2C1=O`, which Potency is on record?
Answer: inactive

Question: With `Fc1ccccc1-c1ccccc1` as the compound, how does the Potency read?
Answer: inactive

Question: How did the Potency turn out when `NC(N)=NS(=O)(=O)c1ccc(N)cc1` was run?
Answer: inactive

Question: How did the Potency turn out when `O=C(O)c1ccccc1-c1ccc(C(F)(F)F)cc1` was run?
Answer: inactive

Question: How did the Potency turn out when `CCCC(C)CO` (centres undefined) was run?
Answer: inactive

Question: For `CCC(=O)Nc1cccc(N)c1`, which Potency is on record?
Answer: inactive

Question: For `CN(C)N=Nc1ccccc1`, which Potency is on record?
Answer: inactive

Question: Which Potency does the source give for `CC(C)(O)Cc1ccccc1` here?
Answer: inactive

Question: Which Potency does the source give for `COc1cc(O)cc(O)c1` here?
Answer: inactive

Question: With `COc1cccc(Br)c1` as the compound, how does the Potency read?
Answer: inactive
